Molecules are shown by their SMILES. A number with no mark means an inactive call. Activity calls are given as the source filed them.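 The calls were made as follows, unless noted: active = inhibition above 50%; inactive = the rest.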

A short description of the first assay: antimalarial activity against Dd2 strain (AID 2302;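 active = growth inhibition above 50% at the single 2 µM test dose, taken to imply half-maximal potency below 2 µM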;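 also: 0% = DMSO untreated growth and 100% = chloroquine plus artemisinin killed control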). The note with it: P. falciparum Dd2 in RBCs, LDH growth readout, 72 h; at 2 µM; hits give high values.
As to `O=C(Nc1ccc(-c2nc3ccccc3[nH]2)cc1)c1ccc(-c2cccc([N+](=O)[O-])c2)o1`, the growth inhibition is 97% (active).

With `Cc1cc(Nc2ccc(C(C)(C)C)cc2)c2[nH]ncc2n1`, the growth inhibition is 63% (active).

As for `O=S(=O)(NCCN1CCCC1)c1ccc(-c2ccc(CNCc3ccsc3)cc2)cc1`, the growth inhibition was 36%.

Regarding `CCCCN(CCCC)Cc1cc2ccccc2cc1O`, the growth inhibition was 98% (active).

Take `Cc1cccc2[nH]c(-c3ccc(-c4cccc(NC(=O)C(C)CN5CCN(C)CC5)c4)cc3)nc12` (stereo not given): the growth inhibition was 51% (active).

As to `COc1ccc2nccc(NN=Cc3ccc(F)cc3)c2c1`, the growth inhibition was 54% (active).

For the compound `CN1C(C)(C)CC(NC(=O)c2ccc(-c3nc4cc(Cl)c(Cl)cc4[nH]3)cc2)CC1(C)C`, the growth inhibition was 97% (active).

In the case of `COc1ccc(CNCCCCCNCc2ccc(Cl)c(Cl)c2)cc1Cl`, the growth inhibition was 43%.

Turning to `COc1c(C2CCN(CCCCNC(=O)c3cc(-c4ccc(Cl)cc4)sc3C)CC2)ccc2c1CCCC2`, the growth inhibition was 65% (active).

Turning to `COc1cc2c(c(OC)c1[N+](=O)[O-])C=CC1(O2)N(C)c2ccc([N+](=O)[O-])cc2C1(C)C` (stereo not given), the growth inhibition is 89% (active).

Turning to `COc1ccc2nc(C)cc(NN=Cc3ccccc3F)c2c1`, the growth inhibition was 100% (active).

Regarding `Cc1noc(C)c1-c1ccc2c(Nc3ccc([N+](=O)[O-])cc3)c(C(N)=O)cnc2c1`, the growth inhibition is 98% (active).

`CCOC(=O)c1ccc(NC(=O)Nc2cccc(-c3ccc(-c4nc5c(C)cccc5[nH]4)s3)c2)cc1`: the growth inhibition was 99% (active).

Turning to `Cc1ccc(NS(=O)(=O)c2cccs2)cc1-c1cccc(C(=O)Nc2ccc(F)cc2)c1`, the growth inhibition is 100% (active).

With `Clc1ccc(Nc2nc(NCc3ccccc3)nc(N/N=C/c3ccccn3)n2)cc1`, the growth inhibition was 91% (active).

As to `O=C1CCCN1CCCNCc1ccc(-c2ccc(-c3nc4ccc(F)cc4[nH]3)cc2)cc1`, the growth inhibition is 99% (active).

On to `O=C(Nc1cccc(CN2CCCN(Cc3ccccc3)CC2)c1)c1ccc(-c2ccccc2)cc1`, for which the growth inhibition is 8%.

Turning to `O=[N+]([O-])c1cccc(CNCC2CCN(CCc3ccccc3)CC2)c1`, the growth inhibition was 11%.

On to `O=C(NC1CC1)c1ccc(N2CCC(Cc3ccccc3)CC2)c([N+](=O)[O-])c1`, for which the growth inhibition is 83% (active).

Consider `O=C(CCNc1ccnc(NCC2CCCCC2)n1)Nc1ccccc1`, for which the growth inhibition was 48%.

In the case of `c1ccc(CNCc2cccc(-c3cccc(-c4nc5ccccc5[nH]4)c3)c2)cc1`, the growth inhibition is 38%.

Turning to `C[C@]12CC3CC(Nc4nc(N5CCOCC5)nc5ccccc45)(C1)C[C@@](C)(C3)C2`, the growth inhibition was 14%.

Turning to `COc1cc2nc(N(C)Cc3cccc(I)c3)nc(N)c2cc1OC`, the growth inhibition is 88% (active).

Take `c1ccc2c(c1)ncn2-c1ccnc(Nc2ccncc2)n1`: the growth inhibition was 80% (active).

On to `FC(F)(F)c1ccc(CNC2CCN(CC3CCCCC3)CC2)cc1`, for which the growth inhibition was 5%.

For `Cc1cc(NCC(c2ccccc2)c2ccccc2)nc(NCc2ccc(C(F)(F)F)cc2)n1`, the growth inhibition is 79% (active).

Turning to `COc1ccc(NC(=O)C2c3ccccc3C(=O)N(C3CCCC3)C2c2cccs2)cc1` (stereo not given), the growth inhibition is 75% (active).

For `COc1cc(C(=O)N2CCN(C(C)C)CC2)ccc1CN(C)CCCCN1CCN(c2cccc(Cl)c2Cl)CC1`, the growth inhibition is 98% (active).

On to `CC1(C)N=C(N)N=C(N)N1OCc1cccc(Cl)c1Cl`, for which the growth inhibition is 75% (active).

In the case of `O=C(NC1CC1)c1ccc(N2CCCCN2CCc2ccccc2)c(C(F)(F)F)c1`, the growth inhibition was 84% (active).

For the compound `O=C(NCCCCN1CCC(c2ccc3ccccc3c2O)CC1)c1ccc(NC(=O)c2ccc(Cl)cc2)cc1`, the growth inhibition is 89% (active).

As for `CN(C)CCOc1ccc2c(c1)OC(C)(C)C=C2c1cccc2ccccc12`, the growth inhibition was 48%.

For `Oc1cccc2c1CC(NCc1ccccc1)CC2` (stereo not given), the growth inhibition was 24%.

Take `C=CCc1cccc(C)c1OCCCON1C(N)=NC(N)=NC1(C)C`: the growth inhibition was 95% (active).

In the case of `COc1cccc2c(NCc3ccccc3)nc(NCCCN3CCCCC3C)nc12` (stereo not given), the growth inhibition was 2%.

Turning to `O=C(Nc1cccc(-c2csc(-c3nc4ccccc4[nH]3)c2)c1)c1ccncc1`, the growth inhibition was 61% (active).

As for `CCCc1cc(Cc2cnc(N)nc2N)cc(OCCCCCC(=O)O)c1OC`, the growth inhibition was 2%.

Consider `CCOc1cc(C=NNc2nc3ccccc3[nH]2)ccc1OCc1ccc([N+](=O)[O-])cc1`, for which the growth inhibition was 1%.

For the compound `Cc1nnc(-c2ccc3ccccc3c2)c2cn(-c3cccc([N+](=O)[O-])c3)nc12`, the growth inhibition was 67% (active).

Turning to `CC(C)(C)c1ccc(CN2CCC(CNC(=O)c3cc(-c4ccccc4C(F)(F)F)cs3)C2)cc1` (stereo not given), the growth inhibition was 11%.

The nature of the next assay: HepG2 cytotoxicity, primary screen, cytotoxicity control for P. falciparum antimalarial project, cell-based, ATP luminescence (AID 2303).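 Also: 0% = DMSO wells and 100% = digitonin-killed cells.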 The note with it: HepG2 viability, 24-48 h, at 10 µM, hits give high values.
Regarding `O=C(Nc1ccc(-c2nc3ccccc3[nH]2)cc1)c1ccc(-c2cccc([N+](=O)[O-])c2)o1`, the inhibition was 47%.

Regarding `Cc1cc(Nc2ccc(C(C)(C)C)cc2)c2[nH]ncc2n1`, the inhibition was 31%.

As to `O=S(=O)(NCCN1CCCC1)c1ccc(-c2ccc(CNCc3ccsc3)cc2)cc1`, the inhibition was 44%.

For `CCCCN(CCCC)Cc1cc2ccccc2cc1O`, the inhibition was 9%.

For the compound `Cc1cccc2[nH]c(-c3ccc(-c4cccc(NC(=O)C(C)CN5CCN(C)CC5)c4)cc3)nc12` (stereo not given), the inhibition is 5%.

Regarding `COc1ccc2nccc(NN=Cc3ccc(F)cc3)c2c1`, the inhibition is 2%.

Turning to `CN1C(C)(C)CC(NC(=O)c2ccc(-c3nc4cc(Cl)c(Cl)cc4[nH]3)cc2)CC1(C)C`, the inhibition was 8%.

On to `COc1ccc(CNCCCCCNCc2ccc(Cl)c(Cl)c2)cc1Cl`, for which the inhibition was 42%.

For the compound `COc1c(C2CCN(CCCCNC(=O)c3cc(-c4ccc(Cl)cc4)sc3C)CC2)ccc2c1CCCC2`, the inhibition was 61% (active).

As to `COc1cc2c(c(OC)c1[N+](=O)[O-])C=CC1(O2)N(C)c2ccc([N+](=O)[O-])cc2C1(C)C` (stereo not given), the inhibition is -13%.

On to `COc1ccc2nc(C)cc(NN=Cc3ccccc3F)c2c1`, for which the inhibition is 3%.

On to `Cc1noc(C)c1-c1ccc2c(Nc3ccc([N+](=O)[O-])cc3)c(C(N)=O)cnc2c1`, for which the inhibition was 4%.

As to `CCOC(=O)c1ccc(NC(=O)Nc2cccc(-c3ccc(-c4nc5c(C)cccc5[nH]4)s3)c2)cc1`, the inhibition was 44%.

Turning to `Cc1ccc(NS(=O)(=O)c2cccs2)cc1-c1cccc(C(=O)Nc2ccc(F)cc2)c1`, the inhibition was 38%.

On to `Clc1ccc(Nc2nc(NCc3ccccc3)nc(N/N=C/c3ccccn3)n2)cc1`, for which the inhibition was 41%.

On to `O=C1CCCN1CCCNCc1ccc(-c2ccc(-c3nc4ccc(F)cc4[nH]3)cc2)cc1`, for which the inhibition is 16%.

Take `O=C(Nc1cccc(CN2CCCN(Cc3ccccc3)CC2)c1)c1ccc(-c2ccccc2)cc1`: the inhibition is 45%.

As to `O=[N+]([O-])c1cccc(CNCC2CCN(CCc3ccccc3)CC2)c1`, the inhibition was 15%.

Turning to `O=C(NC1CC1)c1ccc(N2CCC(Cc3ccccc3)CC2)c([N+](=O)[O-])c1`, the inhibition is 12%.

Turning to `O=C(CCNc1ccnc(NCC2CCCCC2)n1)Nc1ccccc1`, the inhibition is 55% (active).

On to `c1ccc(CNCc2cccc(-c3cccc(-c4nc5ccccc5[nH]4)c3)c2)cc1`, for which the inhibition was 12%.

Take `C[C@]12CC3CC(Nc4nc(N5CCOCC5)nc5ccccc45)(C1)C[C@@](C)(C3)C2`: the inhibition is 31%.

Regarding `COc1cc2nc(N(C)Cc3cccc(I)c3)nc(N)c2cc1OC`, the inhibition was 7%.

Take `c1ccc2c(c1)ncn2-c1ccnc(Nc2ccncc2)n1`: the inhibition was 0%.

In the case of `FC(F)(F)c1ccc(CNC2CCN(CC3CCCCC3)CC2)cc1`, the inhibition was 4%.

Take `Cc1cc(NCC(c2ccccc2)c2ccccc2)nc(NCc2ccc(C(F)(F)F)cc2)n1`: the inhibition was 29%.

In the case of `COc1ccc(NC(=O)C2c3ccccc3C(=O)N(C3CCCC3)C2c2cccs2)cc1` (stereo not given), the inhibition was 0%.

On to `COc1cc(C(=O)N2CCN(C(C)C)CC2)ccc1CN(C)CCCCN1CCN(c2cccc(Cl)c2Cl)CC1`, for which the inhibition is 79% (active).

As for `CC1(C)N=C(N)N=C(N)N1OCc1cccc(Cl)c1Cl`, the inhibition is 68% (active).

Take `O=C(NC1CC1)c1ccc(N2CCCCN2CCc2ccccc2)c(C(F)(F)F)c1`: the inhibition was -9%.

Turning to `O=C(NCCCCN1CCC(c2ccc3ccccc3c2O)CC1)c1ccc(NC(=O)c2ccc(Cl)cc2)cc1`, the inhibition is 34%.

Consider `CN(C)CCOc1ccc2c(c1)OC(C)(C)C=C2c1cccc2ccccc12`, for which the inhibition is 66% (active).

For `Oc1cccc2c1CC(NCc1ccccc1)CC2` (stereo not given), the inhibition was 4%.

With `C=CCc1cccc(C)c1OCCCON1C(N)=NC(N)=NC1(C)C`, the inhibition was 65% (active).

Regarding `COc1cccc2c(NCc3ccccc3)nc(NCCCN3CCCCC3C)nc12` (stereo not given), the inhibition was 20%.

In the case of `O=C(Nc1cccc(-c2csc(-c3nc4ccccc4[nH]3)c2)c1)c1ccncc1`, the inhibition was 64% (active).

In the case of `CCCc1cc(Cc2cnc(N)nc2N)cc(OCCCCCC(=O)O)c1OC`, the inhibition is 8%.

Turning to `CCOc1cc(C=NNc2nc3ccccc3[nH]2)ccc1OCc1ccc([N+](=O)[O-])cc1`, the inhibition was 2%.

With `Cc1nnc(-c2ccc3ccccc3c2)c2cn(-c3cccc([N+](=O)[O-])c3)nc12`, the inhibition is 29%.

Consider `CC(C)(C)c1ccc(CN2CCC(CNC(=O)c3cc(-c4ccccc4C(F)(F)F)cs3)C2)cc1` (stereo not given), for which the inhibition is 61% (active).

Source of the values: PubChem BioAssay.
